Experimental findings from PubChem BioAssay (EPA / NIEHS) are described below.

Test [1] can be described thus: CCTE_Deisenroth_AIME_96WELL_CTox_Active: Cytotoxicity Assessment (CTOX) in CCTE's 96-well Estrogen Receptor Transactivation Assay with AIME metabolic competence (metabolism positive), Deisenroth Lab (AID 2284028). Summed up:
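Cytotoxicity in VM7Luc4E2 breast cells after 24 h exposure to medium from a 2 h metabolic pre-incubation with induced rat hepatic S9 in alginate microspheres; fluorescent live-cell protease readout, 10-point series 0.002–200 uM, n=4.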

Test [2] is described as follows: CCTE_Deisenroth_AIME_96WELL_CTox_Inactive: Cytotoxicity Assessment (CTOX) in CCTE's 96-well Estrogen Receptor Transactivation Assay without AIME metabolic competence (metabolism negative), Deisenroth Lab (AID 2284029). On the procedure:
CCTE_Deisenroth_AIME_96WELL (AIME metabolism assay) is a cell-based, single-readout assay that uses VM7Luc4E2, a human mammary gland/breast cell line, with measurements taken at 24 hour after chemical dosing in a 96-well plate.CCTE_Deisenroth_AIME_96WELL_CTox_Inactive is one of four assay components measured or calculated from the CCTE_Deisenroth_AIME_96WELL assay. It is designed to make measurements of a protease substrate, a type of viability indicator, as detected with substrate cleavage to a fluorescent probe in living cells.CCTE_Deisenroth_AIME_96WELL_CTox_Inactive is a component of the CCTE_Deisenroth_AIME_96WELL assay that measures the effect of retroftting the VM7Luc ERTA assay with the Alginate Immobolization of Metabolic Enzymes (AIME) metabolism method. AIME is optimized to impart phase I hepatic metabolism using phenobarbital/beta-naphthoflavone induced hepatic S9 from male Sprague Dawley rats. Parent chemicals are incubated for 2 hours in the AIME assay prior to transfer to the VM7Luc ERTA assay plate. […] This endpoint evaluates cytotoxicity in metabolism negative mode. Using a type of flourescent probe in VM7Luc cells, loss-of-signal activity can be used to understand loss of viability. This assay endpoint, CCTE_Deisenroth_AIME_96WELL_CTox_Inactive, was analyzed with bidirectional fitting in the ERTA assay. […]

A short description of test [3]: CCTE_Shafer_MEA_dev_firing_rate_mean: CCTE's Neural Network Formation Assay for Mean Firing Rate, Shafer Lab (AID 2284031; active means hit-call score of the fitted dose curve at least 0.9, where 1 is the maximum; inactive means score below 0.9;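 on AC50: curve fitted for loss of firing so AC50 reflects decreased mean firing rate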). On the procedure:
CCTE_Shafer_MEA_dev assay is conducted using Axion Biosystems 48 well microelectrode array (MEA) plates and Maestro recording system. Each well of the MEA plate contains a grid of 16 microelectrodes embedded in the culture surface. Electrically active cells, such as neurons, can be cultured over the electrodes, and electrical activity in these cells can be recorded extracellularly. The spontaneous firing of neurons is captured from each electrode on a microsecond timescale providing both temporally and spatially precise data. […] The CCTE_Shafer_MEA_dev assay uses primary cultures of rat cortical neurons. Recordings are made on days post-plating 5, 7, 9 and 12. As these cultures mature over time, neural networks develop functional activity and form cohesive networks in which electrical activity can be highly coordinated. CCTE_Shafer_MEA_dev_firing_rate_mean is 1 of 19 assay components of the CCTE_Shafer_MEA_dev assay. It measures the frequency of spikes (action potential firings) as the total number of spikes divided by the length of the recording in a microelectrode array (MEA) using Axion Biosystems Maestro 768 channel amplifier with the AxIS adaptive spike detector. The firing rate is averaged across the active electrodes to report a well-mean value. To collapse across multiple recordings made on days post-plating 5, 7, 9 and 12, the trapezoidal area-under-the-curve of the component is calculated.Data from the assay component CCTE_Shafer_MEA_dev_firing_rate_mean was analyzed into 1 assay endpoint. This assay endpoint, CCTE_Shafer_MEA_dev_firing_rate_mean, was analyzed in the negative analysis fitting direction relative to DMSO as the negative control and baseline of activity. Using a type of functional reporter, gain or loss-of-signal activity can be used to understand electrical activity.
On the day prior to culture, each well was coated thoroughly with 150 uL of 0.05% polyethyleneimine (PEI, Sigma Cat P3143) in 50 mM HEPES (Sigma Cat H7523) at a pH of 8. The plate was incubated at 37C for one hour. PEI was rinsed out with 500 uL of sterile water three times. Plates were stored at 4C until the day of culture. This culture was plated at a seeding density of 1.5 x 10^5 cells/well on a 48-well MEA plate, prepared as described above. Cells were administered via a 25 uL media/laminin ([…]; Sigma Cat L2020-1MG) drop directly onto the microelectrode array, as adding the cells with the laminin results in better attachment than pre-coating with laminin. After 2 hours, an additional 475 uL of cortical media was added and the cells returned to the incubator. Exposure starts at day 0 of plating and is continued over twelve days of network development until the experiment is terminated. Cells are fed with fresh medium on DIV 5 and 9, following the recordings on those days. The entire volume of media in the well is exchanged and any vehicle or compound treatment is renewed. Complete details are found in OP-NHEERL/ISTD/SBB/TJS/2015-03-r0 (available on request, email shafer.tim@epa.gov). Measurement of the electrical activity is non-invasive, and recordings can be made from the same plate over multiple different days of the culture. In cortical neurons, this allows for the measurement of extracellular action potentials over the period during which networks form in the MEA plate.

Test [4] can be described thus: CCTE_Shafer_MEA_dev_per_burst_spike_percent: CCTE's Neural Network Formation Assay for Percent of Spikes in a Burst, Shafer Lab (AID 2284032; active means hit-call score of the fitted dose curve at least 0.9, where 1 is the maximum; inactive means score below 0.9;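 on AC50: fitted as a decrease in burst spike percentage below DMSO baseline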). In a few lines:
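Value is trapezoidal AUC over recordings on days 5, 7, 9 and 12 of the well-mean fraction of spikes falling in single-electrode bursts; rat cortical cultures exposed continuously from plating, treatment renewed DIV 5 and 9, fitted downward against DMSO.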

The nature of test [5]: CCTE_Shafer_MEA_dev_active_electrodes_number: CCTE's Neural Network Formation Assay for Number of Active Electrodes, Shafer Lab (AID 2284040).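 On AC50: potency for loss of active electrodes versus DMSO so lower counts are hits.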 Summed up:
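Counts electrodes per well firing at least 5 spikes/min, recorded on days 5, 7, 9 and 12 in rat cortical cultures dosed continuously from plating (treatment refreshed DIV 5, 9). Value is the area under the curve over recordings, fitted downward relative to DMSO.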

Test [6] in a line: CCTE_Deisenroth_AIME_384WELL_CTox_Active: Cytotoxicity Assessment (CTOX) in CCTE's 384-well Estrogen Receptor Transactivation Assay with AIME metabolic competence (metabolism positive), Deisenroth Lab (AID 2284037).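 Further: chemicals first conditioned 2 h by alginate-bound induced rat liver S9 before cells; activity means signal loss indicating cell death.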 Summed up:
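Chemicals pre-incubated 2 hours with alginate-immobilised phenobarbital/beta-naphthoflavone-induced male Sprague Dawley rat liver S9, then conditioned medium applied 24 hour to VM7Luc4E2 cells. Viability by fluorogenic protease substrate; 10-point series 0.002 - 200 uM.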

A short description of test [7]: CCTE_Deisenroth_AIME_384WELL_CTox_Inactive: Cytotoxicity Assessment (CTOX) in CCTE's 384-well Estrogen Receptor Transactivation Assay without AIME metabolic competence (metabolism negative), Deisenroth Lab (AID 2284039).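 Further: cell viability via live-cell protease substrate cleaved to fluorescent probe; cells exposed 24 h to medium preincubated 2 h with alginate-water beads without S9; loss of fluorescence signal means loss of viability.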 In a few lines:
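VM7Luc4E2 cells, metabolism-negative arm: test chemicals (0.002–200 uM, 10 points) pre-incubated 2 h with alginate-water microspheres, then medium transferred to cells for 24 h. Viability read as protease-substrate cleavage to fluorescent probe; loss-of-signal, bidirectional fitting.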

The target in test [8] is Estrogen receptor (Homo sapiens) (UniProt P03372). Briefly: CCTE_Deisenroth_AIME_384WELL_LUC_Active: CCTE's 384-well Estrogen Receptor Transactivation Assay with AIME metabolic competence (ERTA luciferase; metabolism positive), Deisenroth Lab (AID 2284030). Summed up: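 AIME metabolism-positive mode: chemicals 0.002 - 200 uM, 2 h with alginate-bound PB/BNF-induced rat S9 → medium to VM7Luc4E2 ERTA, 24 h → luciferase. Positive fit vs 17beta-estradiol; n=4 typical.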
Chain of Estrogen receptor (Homo sapiens) (P03372 whole entry, looked up): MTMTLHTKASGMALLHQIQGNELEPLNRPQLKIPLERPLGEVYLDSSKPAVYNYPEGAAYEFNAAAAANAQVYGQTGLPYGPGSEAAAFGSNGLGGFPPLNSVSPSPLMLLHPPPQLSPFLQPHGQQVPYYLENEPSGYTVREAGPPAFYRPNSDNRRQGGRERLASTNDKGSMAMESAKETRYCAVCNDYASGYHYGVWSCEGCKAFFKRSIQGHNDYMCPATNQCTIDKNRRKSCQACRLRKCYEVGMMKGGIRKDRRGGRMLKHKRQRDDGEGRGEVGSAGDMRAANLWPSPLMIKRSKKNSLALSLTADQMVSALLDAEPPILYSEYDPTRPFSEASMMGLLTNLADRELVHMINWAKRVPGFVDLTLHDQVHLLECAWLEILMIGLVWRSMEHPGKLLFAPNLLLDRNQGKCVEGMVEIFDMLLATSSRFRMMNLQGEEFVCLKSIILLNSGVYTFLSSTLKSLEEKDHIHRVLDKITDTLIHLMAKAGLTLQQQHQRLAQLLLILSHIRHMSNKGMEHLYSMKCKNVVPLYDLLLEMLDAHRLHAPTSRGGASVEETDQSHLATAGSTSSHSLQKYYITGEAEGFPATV

Test [9] shares this target. Briefly: CCTE_Deisenroth_AIME_384WELL_LUC_Inactive: CCTE's 384-well Estrogen Receptor Transactivation Assay without AIME metabolic competence (ERTA luciferase; metabolism negative), Deisenroth Lab (AID 2284038).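 Further: hits raise estrogen receptor luciferase signal so potencies reflect agonists.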 In a few lines: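 VM7Luc4E2 ER transactivation, luciferase bioluminescence after 24 h, using medium pre-incubated 2 h with S9-free alginate microspheres. Concentrations 0.002–200 uM; gain of signal fitted relative to 17beta-estradiol.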

Molecules are shown by their SMILES. Records with an inconclusive call do not appear. Calls of active or inactive are those of the source. How the source made its calls, unless noted: active means hit-call score of the fitted dose curve at least 0.9, where 1 is the maximum; inconclusive means response in the unintended direction; inactive means score below 0.9.

Regarding `S=c1[nH]c2ccccc2s1`, the compound was classed as inactive in test [1].

With `Oc1ccc(O)cc1`, the call in test [1] and in test [2] was inactive.

Take `COC(=O)[C@H]1[C@H]2C[C@@H]3c4[nH]c5cc(OC)ccc5c4CCN3C[C@H]2C[C@@H](OC(=O)c2cc(OC)c(OC)c(OC)c2)[C@@H]1OC`: the figures for the AC50 in test [3], in [4] and in [5] were 2.8 µM (active), 5.76 µM (active) and 5.24 µM (active), respectively.

Turning to `CN(C)CCCN1c2ccccc2Sc2ccc(Cl)cc21`, the AC50 in [3] was 3.43 µM (active); in test [4], 6.1 µM (active); in test [5], 5.17 µM (active).

Take `CC(C)(O)c1ccc(CNC(=O)c2cccnc2Oc2ccc(F)cc2)cc1`: the outcome in [6] was inactive.

`O=C1O[C@H]([C@H](O)CO)C(O)=C1O`: the compound was classed as inactive in test [7].

On to `COC(=O)CCC(=O)OC`, for which the compound was called inactive in test [8] and in test [9].

With `CC(=O)O`, the compound was classed as inactive in test [6] and in test [7].

On to `O=C1CCCCC1`, for which the call in test [8], in test [6], in test [9] and in test [7] was inactive.

Take `CC(=O)OCC(COC(C)=O)OC(C)=O`: the result in test [6] was inactive.

For `C/C=C/C=C/C(=O)O`, the call in test [6] and in [7] was inactive.

In the case of `O=C(O)c1[nH]n(-c2ccc(S(=O)(=O)O)cc2)c(=O)c1N=Nc1ccc(S(=O)(=O)O)cc1`, the compound was called inactive in [8] and in test [9]. Also, the AC50 in [6] and in test [7] was 100 µM (active) in each case.

With `O=[Si]=O`, the outcome in test [8], in test [6], in test [9] and in test [7] was inactive.

Turning to `CC(=O)CC(c1ccccc1)c1c(O)c2ccccc2oc1=O` (centres undefined), the result in test [3], in test [4], in test [6] and in test [7] was inactive. In [5], the AC50 is 2.98 µM (active).

Turning to `CC1(C)C(=O)NC(=O)N1CO`, the result in test [8], in test [6], in test [9] and in test [7] was inactive.

Take `O=C1NC(=O)C(c2ccccc2)(c2ccccc2)N1`: the outcome in test [3], in test [4] and in test [5] was inactive.

For the compound `O=C(O)c1cccnc1`, the result in [7] was inactive.

For the compound `CCCCCCCC(=O)OC`, the compound was classed as inactive in [8], in test [6], in test [9] and in [7].

As for `CCCCCCC(CCCCCCCCCCC(=O)OCC(COC(C)=O)OC(C)=O)OC(C)=O` (centres undefined), the result in [8], in test [9] and in test [7] was inactive.

Take `CCOCCOCCO`: the compound was called inactive in test [6] and in test [7].

As for `CCCCCCC(C=O)=Cc1ccccc1`, in [7], the call was inactive.

Consider `Cc1occc(=O)c1O`, for which the compound was called inactive in test [7].

As to `NC1CCCCC1`, the compound was classed as inactive in test [8] and in test [9].

Take `OCC(O)CO`: the call in test [3], in test [4] and in [5] was inactive.

Consider `CN(C)CCCN(C)CCCN(C)C`, for which the outcome in test [8], in test [6], in test [9] and in [7] was inactive.

Regarding `CC(C)c1cccc(C(C)C)c1`, the compound was called inactive in test [8], in test [6], in test [9] and in test [7].

As for `NC=O`, the compound was called inactive in [6] and in test [7].

For the compound `CCCCCCCCCCCCCCCCO`, the call in [8], in test [6] and in test [9] was inactive.

Consider `O=C(O)CC(O)(CC(=O)O)C(=O)O`, for which the compound was called inactive in [8], in [6] and in test [9].

As to `CCCCC(CC)CO` (centres undefined), the compound was classed as inactive in test [6] and in [7].

Turning to `COC(=O)CCCC(=O)OC`, in test [6], the result was inactive.

Consider `Oc1ccccc1O`, for which the AC50 in [6] is 100 µM (active); in test [7], 51.8 µM (active).

In the case of `CC(C)OC(=O)C(C)(C)Oc1ccc(C(=O)c2ccc(Cl)cc2)cc1`, the compound was called inactive in [8], in test [6], in [9] and in test [7].
